Measurements from PMC7862700, “An all-to-all approach to the identification of sequence-specific readers for epigenetic DNA modifications on cytosine”.

Tests used:
Assay in all cases: DAPPL (digital affinity profiling via proximity ligation, sequencing); 10 mM Tris-HCl pH 7.5, 50 mM NaCl, 1 mM DTT, 4% glycerol, room temperature, 30 min; GST-TFs on glutathione beads, 16-mer random dsDNA library, 0.1% formaldehyde crosslink after washing; high values mean tight binding
HSF1 = HSF1 (Homo sapiens, UniProt Q00613 1-529); details: protein: recombinant; tags: N-terminal GST; chain copies: 3; dsDNA, one strand shown
Chain of HSF1 (Q00613 whole entry, the tested form may be a part): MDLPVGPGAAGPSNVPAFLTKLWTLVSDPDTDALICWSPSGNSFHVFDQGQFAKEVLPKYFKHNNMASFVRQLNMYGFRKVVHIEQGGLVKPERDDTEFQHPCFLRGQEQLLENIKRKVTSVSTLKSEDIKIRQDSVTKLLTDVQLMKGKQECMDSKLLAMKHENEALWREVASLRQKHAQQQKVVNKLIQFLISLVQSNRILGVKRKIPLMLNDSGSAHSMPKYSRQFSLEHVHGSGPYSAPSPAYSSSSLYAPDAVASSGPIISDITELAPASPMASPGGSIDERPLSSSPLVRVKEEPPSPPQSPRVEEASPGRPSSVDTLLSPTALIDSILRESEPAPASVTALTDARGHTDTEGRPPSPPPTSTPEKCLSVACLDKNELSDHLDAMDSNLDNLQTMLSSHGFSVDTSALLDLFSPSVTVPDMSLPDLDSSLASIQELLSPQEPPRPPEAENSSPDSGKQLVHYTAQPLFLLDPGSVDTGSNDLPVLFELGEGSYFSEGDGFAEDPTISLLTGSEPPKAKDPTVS
Summary of the method: (§1)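 Binding signal is defined as a hexamer's read frequency for one factor over its frequency for the tag-only sample. To obtain reads, GST-fused human transcription factors were expressed in yeast, captured on glutathione beads, barcoded with DNA and pooled with that sample. Pools met 200 nmole of a 16-mer random double-stranded DNA library in Tris/NaCl/DTT/glycerol buffer for 30 min at room temperature before washing, 0.1% formaldehyde crosslinking, proximity ligation (BsaI/T4 ligase, 1 h, 37 °C), PCR and Illumina NextSeq500 sequencing.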

FLI1 = target: T1, FLI1 (Homo sapiens, UniProt Q01543 1-452); details: protein: recombinant; tags: N-terminal GST; dsDNA, one strand shown
T1 sequence: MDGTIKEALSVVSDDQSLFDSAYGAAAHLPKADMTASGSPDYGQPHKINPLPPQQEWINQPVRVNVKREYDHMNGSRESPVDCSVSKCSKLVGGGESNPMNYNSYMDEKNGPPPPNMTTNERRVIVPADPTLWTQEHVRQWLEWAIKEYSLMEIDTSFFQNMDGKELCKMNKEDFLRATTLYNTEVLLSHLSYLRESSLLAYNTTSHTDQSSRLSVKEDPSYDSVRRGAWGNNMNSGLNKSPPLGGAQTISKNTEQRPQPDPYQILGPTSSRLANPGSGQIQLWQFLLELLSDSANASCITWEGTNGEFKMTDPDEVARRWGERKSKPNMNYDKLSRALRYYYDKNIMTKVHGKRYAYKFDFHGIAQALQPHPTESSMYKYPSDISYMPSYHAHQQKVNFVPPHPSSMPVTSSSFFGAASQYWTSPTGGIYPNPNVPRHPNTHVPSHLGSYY
Summary of the method: as §1

ELK3 = target: T2, ELK3 (Homo sapiens, UniProt P41970 1-407); details: protein: recombinant; tags: N-terminal GST; dsDNA, one strand shown
T2 sequence: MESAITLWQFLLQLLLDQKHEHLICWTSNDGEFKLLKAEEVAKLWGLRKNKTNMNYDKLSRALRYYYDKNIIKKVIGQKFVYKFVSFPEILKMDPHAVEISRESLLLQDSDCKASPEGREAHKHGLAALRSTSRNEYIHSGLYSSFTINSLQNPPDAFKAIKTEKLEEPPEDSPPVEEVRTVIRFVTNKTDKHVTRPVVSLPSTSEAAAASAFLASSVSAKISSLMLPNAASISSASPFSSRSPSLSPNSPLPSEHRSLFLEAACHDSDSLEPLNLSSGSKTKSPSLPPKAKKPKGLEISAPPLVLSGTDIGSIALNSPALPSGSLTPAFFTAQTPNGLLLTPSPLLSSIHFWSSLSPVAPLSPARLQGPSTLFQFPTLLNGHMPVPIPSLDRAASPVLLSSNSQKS
Summary of the method: as §1

ELK4 = target: T3, ELK4 (Homo sapiens, UniProt P28324-2 1-405); details: protein: recombinant; tags: N-terminal GST; dsDNA, one strand shown
T3 sequence: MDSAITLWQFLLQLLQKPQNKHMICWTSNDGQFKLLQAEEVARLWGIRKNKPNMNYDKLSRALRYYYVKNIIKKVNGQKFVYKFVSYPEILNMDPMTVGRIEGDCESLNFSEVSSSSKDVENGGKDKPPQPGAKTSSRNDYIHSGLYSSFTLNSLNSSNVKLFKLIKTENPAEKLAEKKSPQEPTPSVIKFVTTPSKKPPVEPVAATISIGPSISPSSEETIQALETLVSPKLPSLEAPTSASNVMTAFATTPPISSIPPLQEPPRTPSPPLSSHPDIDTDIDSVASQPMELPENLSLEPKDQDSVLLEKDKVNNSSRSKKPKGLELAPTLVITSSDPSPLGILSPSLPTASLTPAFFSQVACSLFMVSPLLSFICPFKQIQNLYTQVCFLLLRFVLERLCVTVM
Summary of the method: as §1

ETV3 = target: T4, ETV3 (Homo sapiens, UniProt P41162-2 1-143); details: protein: recombinant; tags: N-terminal GST; dsDNA, one strand shown
T4 sequence: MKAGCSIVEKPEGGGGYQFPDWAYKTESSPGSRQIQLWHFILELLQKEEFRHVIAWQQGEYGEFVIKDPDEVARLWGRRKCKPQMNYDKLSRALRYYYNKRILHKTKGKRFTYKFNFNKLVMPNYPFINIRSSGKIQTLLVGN
Summary of the method: as §1

Sequence	binding signal (HSF1)	binding signal (FLI1)	binding signal (ELK3)	binding signal (ELK4)	binding signal (ETV3)
CGAGTA	1.1 fold enrichment (6-mer frequency, TF over GST control)				
GCCTGT		1.02 fold enrichment (6-mer frequency, TF over GST control)	1.03 fold enrichment (6-mer frequency, TF over GST control)	1.05 fold enrichment (6-mer frequency, TF over GST control)	1.04 fold enrichment (6-mer frequency, TF over GST control)
